{"source": "PubChem BioAssay (NCATS)", "note": "Records with an inconclusive call do not appear. Unmarked numbers belong to inactive results. Active and inactive are the calls of the source. Calls come from the whole dose curve; as a rule, active = well fitted cell-killing curve with a large enough effect; inconclusive = small, poorly fitted or top-dose-only effect, or effect the other way; inactive = no such curve, though single readings can be large or run the other way. Potency is the fitted concentration of half-maximal effect.", "data": [{"experiment": "Quantitative High-Throughput drug screen in 47 multiple myeloma cell lines against the NCATS MIPE library collection: OPM1_PLB cell viability assay (AID 1918989); note: nearly all actives have a fitted effect of over 40% in size", "conditions": "CellTiter-Glo, 48 h; series mostly up to 45.8 µM; viability (% of control): at the top concentration", "from_the_text": "PI: Beverly A. Mock Ph.D.\nLaboratory of Cancer Biology and Genetics,\nCenter for Cancer Research, National Cancer Institute,\nNational Institute of Health, Bethesda, Maryland\nDrug resistance and disease progression are common in multiple myeloma (MM) patients, underscoring the need for new therapeutic combinations. […] We hypothesized that effective combinations would reduce MYC expression and enhance p16 activity. […] These preclinical data identify potentially useful drug combinations for evaluation in drug-resistant MM and reveal potential mechanisms of combined drug sensitivity.\nDescribed herein is the primary MIPE qHTS used to cherrypick compounds. Validated compounds were then further tested for potential synergistic activiy.\n[1] Peat TJ, Gaikwad SM, Dubois W, Gyabaah-Kessie N, Zhang S, Gorjifard S, Phyo Z, Andres M, Hughitt VK, Simpson RM, Miller MA, Girvin AT, Taylor A, Williams D, D'Antonio N, Zhang Y, Rajagopalan A, Flietner E, Wilson K, Zhang X, Shinn P, Klumpp-Thomas C, McKnight C, Itkin Z, Chen L, Kazandijian D, Zhang J, Michalowski AM, Simmons JK, Keats J, Thomas CJ, Mock BA. Drug combinations identified by high-throughput screening promote cell cycle transition and upregulate Smad pathways in myeloma. Cancer Lett. 2023 Aug 1;568:216284. doi: 10.1016/j.canlet.2023.216284. Epub 2023 Jun 24. PMID: 37356470; PMCID: PMC10408729.\nSEQUENCE No. (e.g., 1, 2, 3, etc.); […] (e.g., Cells, Incubation, Reagent, etc.); VALUE and DESCRIPTION.\n1; Cells; 5 uL; white, solid bottom 1536-well Greiner assay plate.\n2; Compounds; 23 nL; Kalypsis pin tool (Wako USA) equipped with a 1536-well pin head to transfer to the assay plates.\n3; Incubation; 48 hours; 37C incubation.\n4; Reagent;5uL; CellTiter Glo (Promega).\n5; Detector; 425V; Luminescence; Viewlux PerkinElmer.\nNOTES (numbers refer to Sequence numbers above)\n1. The cell-based screening methods employed in this study were like those previously published. Briefly, the corresponding myeloma cell lines were screened in 1,536-well plates with 500 cells, 5-uL per well for inhibition of cell viability (assessed by measuring ATP levels with CellTiterGlo).\n2. NCATS MIPE 4.0 library of approved and investigational drugs were added using the Kalypsis pin tool. Wells treated with DMSO only for 100% viability and media only for 0% viability were used as controls.\n3. The assay plates were covered and incubated for 48 hours in a 37C, 5% CO2 incubator with controlled humidity.\n4. After 48 hours, CellTilter-GloTM luminescent substrate mix (Promega) reagent was added to the assay plate and plates we incubated for 5 min at room temperature.\n5. Signal was measured as median relative luminescence units on a ViewLux (PerkinElmer) multiplate reader.\n[1] Heske CM, Davis MI, Baumgart JT, Wilson K, Gormally MV, Chen L, Zhang X, Ceribelli M, Duveau DY, Guha R, Ferrer M, Arnaldez FI, Ji J, Tran HL, Zhang Y, Mendoza A, Helman LJ, Thomas CJ. Matrix Screen Identifies Synergistic Combination of PARP Inhibitors and Nicotinamide Phosphoribosyltransferase (NAMPT) Inhibitors in Ewing Sarcoma. Clin Cancer Res. 2017 Dec 1;23(23):7301-7311. doi: 10.1158/1078-0432.CCR-17-1121. Epub 2017 Sep 12. PMID: 28899971; PMCID: PMC6636827.", "units": {"viability (% of control)": "%"}, "values": [{"smiles": "C[C@@]12OC(=O)[C@]1([C@@H](O)[C@@H]1C=CCCC1)NC(=O)[C@H]2CCCl", "Potency": "0.001 µM (active)"}, {"smiles": "CN[C@@H]1Cc2cccc3[nH]c(=O)n(c23)C1", "viability (% of control)": 126}, {"smiles": "COc1ccc(N(C(=O)Oc2c(C)cccc2C)c2ccnc(Nc3ccc(N4CCN(C)CC4)cc3)n2)c(OC)c1", "Potency": "20.9 µM (active)"}, {"smiles": "COc1cc([C@@H]2c3cc4c(cc3[C@@H](O)C3COC(=O)C32)OCO4)cc(OC)c1O", "note": "(stereo not given in full)", "Potency": "0.0526 µM (active)"}, {"smiles": "O=C(NCC1CCOCC1)c1cnc(Nc2ccc(Cl)cc2Cl)nc1C(F)(F)F", "viability (% of control)": 142}, {"smiles": "CC(C)N(CCNC(=O)CN1CCCC1=O)C(C)C", "viability (% of control)": 135}, {"smiles": "CN(C)NC(=O)CCC(=O)O", "viability (% of control)": 144}, {"smiles": "CC(C)(O)C=CC(=O)[C@](C)(O)[C@H]1[C@H](O)C[C@]2(C)[C@@H]3CC=C4[C@@H](C=C(O)C(=O)C4(C)C)[C@]3(C)C(=O)C[C@@]12C", "Potency": "0.105 µM (active)"}, {"smiles": "CC=C(C)C(=O)O[C@H]1C(C)=C2[C@@H]3OC(=O)[C@@](C)(O)[C@@]3(O)[C@@H](OC(=O)CCC)C[C@](C)(OC(C)=O)[C@@H]2[C@@H]1OC(=O)CCCCCCC", "Potency": "0.264 µM (active)"}, {"smiles": "C[C@]12CCC(=O)C(O)=C1CC[C@@H]1[C@H]3CCC(=O)[C@@]3(C)CC[C@@H]12", "viability (% of control)": 120}, {"smiles": "CCOC(=O)c1c(C(C#N)=CN)c2ccc(Cl)c(Cl)c2n1C", "viability (% of control)": 104}, {"smiles": "CC(C)[C@]12O[C@@H]1[C@@H]1O[C@]13[C@]1(O[C@H]1C[C@@H]1C4=C(CC[C@@]13C)C(=O)OC4)[C@H]2O", "viability (% of control)": 3.78}, {"smiles": "O=C(Nc1ccncc1)C(=O)c1cn(Cc2ccc(Cl)cc2)c2ccccc12", "Potency": "0.0526 µM (active)"}, {"smiles": "Cc1c(C(=O)Nc2cccc(C(F)(F)F)c2)cc(-c2ccccc2)n1CCCN1CCOCC1", "Potency": "18.7 µM (active)"}, {"smiles": "CCCCCC[C@H]1C(=O)O[C@H](C)[C@H](NC(=O)c2cccc(NC=O)c2O)C(=O)O[C@@H](C)[C@@H]1OC(=O)CC(C)C", "Potency": "0.148 µM (active)"}, {"smiles": "COC[C@H]1OC(=O)c2coc3c2[C@@]1(C)C1=C(C3=O)[C@@H]2CC[C@H](O)[C@@]2(C)C[C@@H]1OC(C)=O", "Potency": "0.332 µM (active)"}, {"smiles": "Oc1ccc2c3c1O[C@H]1c4[nH]c5c(c4C[C@@]4(O)[C@@H](C2)N(CC2CC2)CC[C@]314)C[C@@]1(O)[C@H]2Cc3ccc(O)c4c3[C@@]1(CCN2CC1CC1)[C@H]5O4", "viability (% of control)": 122}, {"smiles": "CC1=NN=C(c2ccc(N)cc2)c2cc3c(cc2C1)OCO3", "viability (% of control)": 145}, {"smiles": "CCc1c(C(=O)C(N)=O)c2c(OCC(=O)O)cccc2n1Cc1ccccc1", "viability (% of control)": 155}, {"smiles": "NC1CC1c1ccccc1", "note": "(stereo not given)", "viability (% of control)": 134}, {"smiles": "C[C@@H]1O[C@@H](O[C@@H]2C=C3CC[C@@H]4[C@@H](CC[C@]5(C)[C@H](c6ccc(=O)oc6)CC[C@@]45O)[C@@]3(C)CC2)[C@H](O)[C@H](O)[C@H]1O", "Potency": "0.0296 µM (active)"}, {"smiles": "O=c1cccc2n1CC1CNC[C@H]2C1", "Potency": "20.9 µM (active)"}, {"smiles": "C=C[C@@H]1CN2CCC1C[C@@H]2[C@@H](O)c1ccnc2ccccc12", "note": "(stereo not given in full)", "Potency": "16.6 µM (active)"}, {"smiles": "C=C[C@@H]1CN2CCC1C[C@H]2[C@H](O)c1ccnc2ccccc12", "note": "(stereo not given in full)", "Potency": "16.6 µM (active)"}, {"smiles": "CCC(=O)OC1CCC2C3CCC4=CC(=O)CC[C@@]4(C)C3CC[C@]12C", "note": "(stereo not given in full)", "viability (% of control)": 132}, {"smiles": "O=c1[nH]c2ccccc2n1C1CCN(Cc2ccc(-c3[nH]c4cc5ncnc5cc4nc3-c3ccccc3)cc2)CC1", "Potency": "2.64 µM (active)"}, {"smiles": "CC(C)(C)c1cc(C=C(C#N)C#N)cc(Br)c1O", "Potency": "9.35 µM (active)"}, {"smiles": "CCOC(=O)Nc1ccc(NCc2ccc(F)cc2)cc1N", "Potency": "18.7 µM (active)"}, {"smiles": "Cc1nc(-c2ccc(-c3ccc(C(=O)N4CCc5cc6c(cc54)C4(CCN(C)CC4)CO6)cc3)c(C)c2)no1", "viability (% of control)": 121}, {"smiles": "COc1ccc(CC2NCCc3cc(OC)c(OC)cc32)cc1OC", "note": "(stereo not given)", "viability (% of control)": 99.3}, {"smiles": "COc1ccc(C(=O)c2c(C)n(CCN3CCOCC3)c3cc(I)ccc23)cc1", "Potency": "18.7 µM (active)"}, {"smiles": "COC1=CC(C)=C[C@@H](C)[C@@H](O)[C@@H](C)CC(C)=CC=C[C@H](OC)[C@H]([C@@H](C)[C@@H](O)[C@H](C)[C@@]2(O)C[C@@H](O)[C@H](C)[C@@H](C(C)C)O2)OC1=O", "Potency": "0.0235 µM (active)"}, {"smiles": "COc1ccc2c(c[n+](C)c3c4cc5c(cc4ccc23)OCO5)c1OC", "Potency": "9.35 µM (active)"}, {"smiles": "COC1=C[C@@H]2[C@@H]3Cc4ccc(OC)c(O)c4[C@]2(CCN3C)CC1=O", "Potency": "9.35 µM (active)"}, {"smiles": "CC(=O)OCC1=C(C(=O)O)N2C(=O)[C@@H](N)[C@@H]2SC1", "viability (% of control)": 154}, {"smiles": "CC(=O)Nc1ccc(OC[C@](C)(O)C(=O)Nc2ccc([N+](=O)[O-])c(C(F)(F)F)c2)cc1", "viability (% of control)": 96.4}, {"smiles": "CC(C)[C@H]1C(=O)N[C@H](CO)Cc2c[nH]c3cccc(c23)N1C", "Potency": "0.372 µM (active)"}, {"smiles": "CN(C)[C@@H]1C(=O)C(C(N)=O)=C(O)[C@@]2(O)C(=O)C3=C(O)c4c(O)cccc4[C@@](C)(O)[C@H]3[C@H](O)[C@@H]12", "viability (% of control)": 99.9}, {"smiles": "CC1(N2CCC(n3c([C@@H]4CCCNC4)nc4ccccc43)CC2)CCCCCCC1", "Potency": "7.43 µM (active)"}, {"smiles": "CC[C@@H]1[C@@H](C)O[C@@](O)([C@@H](C)[C@H](O)[C@H](C)[C@H]2OC(=O)C=CC=C[C@@H](C)[C@@H]([C@@H](C)[C@@H](O)[C@H](C)[C@@]3(O)C[C@H](O[C@H]4C[C@H](O)[C@H](O)[C@H](C)O4)[C@H](CC)[C@@H](C)O3)OC(=O)C=CC=C[C@@H]2C)C[C@H]1O[C@H]1C[C@H](O)[C@H](O)[C@H](C)O1", "Potency": "1.05 µM (active)"}]}]}
